# From PubChem BioAssay AID1446 (The Scripps Research Institute Molecular Screening Center, 2008)
# Screen size: about 220,000 compounds; about 2,400 (1.1%) were called active. For the sample, actives were picked, then their nearest neighbours and some compounds at random. A number with no mark means an inactive call.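 How the source made its calls: active means inhibition above the campaign mean plus 3 SD over all tested compounds (cut at about 24% in these data); inactive means the rest.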
# Test: viability loss in Ba/F3 EpoR-JAK2V617F cells – cell-based, luminescence, JAK2V617F inhibitor project, primary screen (AID 1446);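 further: cytokine-independent growth of Ba/F3 cells driven by EpoR plus mutant JAK2; 0% = DMSO-treated cells and 100% = JAK inhibitor I control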
# Conditions: ATP luminescence, at 5.6 µM, hits give high values
row,SMILES,inhibition
1,COc1ccccc1Nc1nc(N)nc(CSC(=S)N2CCOCC2)n1,0.7%
2,S=c1[nH]nc(-c2ccccc2)n1/N=C/c1c[nH]c2ccccc12,-2.71%
3,CCOc1ccc(C2c3[nH]c4ccccc4c3CCN2Cc2cccn2-c2ncccn2)cc1 (configuration not stated),-1.83%
4,COc1ccc(OCCC(=O)c2ccc(OC)cc2)cc1,-0.79%
5,Cc1noc(C)c1COc1cccc(C(=O)Nc2cccnc2)c1,-0.6%
6,COC(=O)N/N=C/c1cn(CCCOc2ccc(C)cc2)c2ccccc12,-1.96%
7,Nc1nc(NC(=O)/C=C/c2ccc(F)cc2)nn1-c1ccccc1,1.73%
8,Cc1cc(N2CCN(Cc3ccc4c(c3)OCO4)CC2)n2ncnc2n1,4.15%
9,C/C(=N/NC(=O)CN1CCN(S(=O)(=O)c2ccc(Br)cc2)CC1)c1ccncc1,-1.23%
10,Cc1ccc(S(=O)(=O)Nc2ccc3ncccc3c2)cc1,32.3% (active)
11,O=C(Nc1ccccc1Cl)/C(Cl)=C(\Cl)S(=O)c1ccccc1 (configuration not stated),102% (active)
12,CC(=O)c1ccc(Oc2cc(C)nc(-n3nc(C)cc3C)n2)cc1,64.7% (active)
13,Cc1nc2c(ncn2-c2ccccc2)c(=O)n1NC(=O)CN1CCCC1,-1.07%
14,C/C(=N\NC(N)=S)c1cccnc1,-4.73%
15,OCC1(Cc2ccccc2C(F)(F)F)CCN(Cc2ccncc2)CC1,3.31%
16,CCN(CC)c1ccc(/C=N/NC(=O)c2cnccn2)c(O)c1,56.2% (active)
17,O=C(COC(=O)c1ccc(O)cc1)Nc1nccs1,0.51%
18,COc1ccccc1NC1=NC(c2ccc(Cl)cc2)N=C(N)N1 (configuration not stated),84.9% (active)
19,COc1ccc(-c2csc(Nc3ccccn3)n2)cc1,-3.7%
20,Cc1cc(Oc2ccccc2)nc(N2CCOCC2)n1,1.31%
21,Cc1ccc(S(=O)(=O)NCCC(c2ccccc2)c2ccccc2)cc1C(=O)O,0.73%

row,SMILES,inhibition
1,COc1ccccc1-c1nc(C#N)c(N2CCC(C(N)=O)CC2)o1,-2.39%
2,COc1ccc(C2CC(=O)Nc3cc(C)c(C)cc32)c(OC)c1OC (configuration not stated),0.14%
3,C#CCOCCOCCOCCNc1nc(N2CCN(C(=O)[C@H](C(C)C)n3cc(CCO)nn3)CC2)nc(N2CCN(C(=O)[C@H]([C@@H](C)CC)n3cc(CCCN=C(N)N)nn3)CC2)n1,1.82%
4,COc1ccc2nc(Nc3nc(-c4ccncc4)cs3)sc2c1,3.58%
5,O=C(C[n+]1cc(-c2ccc(Cl)c(Cl)c2)n2c1CCC2)c1cccs1,4.8%
6,CCCCCN(C(=O)NC(=O)Nc1cccc(C)c1C)S(C)(=O)=O,1.95%
7,COc1ccc2nc(/N=C(\N)NC(=O)Nc3ccccc3)nc(C)c2c1,30.8% (active)
8,Cc1c(CCC(=O)O)c(=O)oc2cc3occ(-c4ccccc4)c3cc12,2.82%
9,O=C(NC(=O)c1ccccc1N1CCCCC1)Nc1ccc(Br)cc1,0.79%
10,COc1cc(OC)cc(C(=O)N[C@H](C(=O)Nc2nc3ccccc3[nH]2)C(C)C)c1,76.2% (active)
11,CCN1/C(=C\c2ccc3ccccc3[n+]2CC)Sc2cc(C)ccc21,99.7% (active)
12,COc1ccc(C(=O)Nc2ccc(F)cc2F)cc1,-3.55%
13,Cc1ccc(S(=O)(=O)N2CCOCC2)cc1C(=O)OC1CCCCC1=O (configuration not stated),0.06%
14,CCOC(=O)c1[nH]c2c(c1C)C(=O)CC(c1ccc(N(C)C)cc1)C2 (configuration not stated),0.77%
15,COc1ccc(C(=O)CSc2nnc(NC(=O)C3CC(=O)N(c4cccc(OC)c4)C3)s2)cc1 (configuration not stated),0.22%
16,CC(NC(=O)c1cccc2ccccc12)c1ccc2c(c1)CCCC2 (configuration not stated),64.5% (active)
17,COc1cc2c(cc1OC)C(/C=C/c1ccco1)=NCC2,1.51%
18,Cc1cc(N/N=C\c2ccc(Br)cc2)nc(-n2nc(C)cc2C)n1,-1.35%
19,COc1ccc(C(=O)CN(C(=O)c2ccc(Cl)cc2)N2C(=O)c3ccccc3C2=O)cc1,0%
20,CC(C)(C)C(=O)OCc1nc(-c2ccc(O)c(O)c2)cs1,83.4% (active)
21,CC(C)(C)NC(=O)c1ccc(Cn2cc(C(F)(F)F)ccc2=O)cc1,0.95%

row,SMILES,inhibition
1,COc1cc2c(cc1/C=C1/NC(=O)N(c3ccccc3)C1=O)OCO2,0.39%
2,COc1ccc(C2C(C(C)=O)=C(O)C(=O)N2CCc2c[nH]c3ccccc23)cc1 (configuration not stated),-3.16%
3,Cc1ccc(S(=O)(=O)NC(=O)N2CCCC(C)(C)C2)cc1,-3.44%
4,CCc1cc(C(=O)c2ccc(OC)cc2)c(NC(=O)CN2CCN(C)CC2)s1,-1.89%
5,CCN(CC)S(=O)(=O)c1ccc(N(C)Cc2cccc(OC)c2OC)nc1,1.34%
6,COC(=O)Cc1ccc(N(Cc2ccccc2F)S(=O)(=O)c2ccc(Br)cc2)cc1,-1.26%
7,O=C(NCC1CCCO1)c1ccccc1-c1nc(-c2ccccc2Cl)no1 (configuration not stated),4.19%
8,Cc1cc([N+](=O)[O-])ccc1NC(=O)c1ccc(NC(=O)C(C)C)cc1,0.7%
9,Cc1nccn1CC(=O)N/N=C/c1ccc(O)c(O)c1,-3.5%
10,CON(C)S(=O)(=O)c1ccc2c(c1)NC(=O)C1CCCN21 (configuration not stated),1.23%
11,Cc1nnsc1C(=O)NCc1c(F)cccc1Cl,1.93%
12,CCC(=O)Nc1nc2ccccc2n1Cc1ccccc1C,-0.24%
13,CC1(C)C2CC=C(/C=N/NC(=O)c3ccc(Cl)cc3)C1C2 (configuration not stated),-0.76%
14,Cc1cc2oc(C(=O)Nc3c(C)n(C)n(-c4ccccc4)c3=O)c(C)c2cc1Cl,-1.25%
15,Nc1nc(SC23CC4CC(CC(C4)C2)C3)ns1,-4.14%
16,COc1ccc(-c2csc(Nc3ccc(O)cc3)n2)cc1,65.8% (active)
17,CN(CC(=O)Nc1cccc(F)c1)CC(=O)Nc1cccc([N+](=O)[O-])c1,1.69%
18,COc1cc2c(cc1OC)CN(C(=O)c1cc(=O)c3ccccc3o1)CC2,15.9%
19,Cc1ccc(Oc2ccc(N)cc2)cc1,0.92%
20,COc1cccc(C(=O)Nc2ccc(N3CCCC3)cc2)c1,59.5% (active)
